# Source: paper PMC7862700, “An all-to-all approach to the identification of sequence-specific readers for epigenetic DNA modifications on cytosine”
# What was measured:
# Test in all cases: DAPPL (digital affinity profiling via proximity ligation, sequencing); 10 mM Tris-HCl pH 7.5, 50 mM NaCl, 1 mM DTT, 4% glycerol, room temperature, 30 min; GST-TFs on glutathione beads, 16-mer random dsDNA library, 0.1% formaldehyde crosslink after washing; high values mean tight binding
# FLI1 = biological target: T1, FLI1 (Homo sapiens, UniProt Q01543 1-452); conditions: protein: recombinant; tags: N-terminal GST; dsDNA, one strand shown
# T1 sequence: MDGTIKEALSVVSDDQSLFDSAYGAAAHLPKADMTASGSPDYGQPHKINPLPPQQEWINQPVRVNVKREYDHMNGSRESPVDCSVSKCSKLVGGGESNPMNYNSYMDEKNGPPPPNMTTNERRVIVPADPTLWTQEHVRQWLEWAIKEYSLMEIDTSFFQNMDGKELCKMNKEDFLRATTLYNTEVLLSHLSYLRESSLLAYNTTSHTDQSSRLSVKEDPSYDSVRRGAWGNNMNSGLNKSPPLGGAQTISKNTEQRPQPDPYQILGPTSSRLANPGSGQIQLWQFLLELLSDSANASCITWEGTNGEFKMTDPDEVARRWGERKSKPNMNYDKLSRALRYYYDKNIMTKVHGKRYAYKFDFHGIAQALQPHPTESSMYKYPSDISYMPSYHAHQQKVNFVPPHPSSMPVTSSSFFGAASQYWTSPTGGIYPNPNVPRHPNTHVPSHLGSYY
# Outline: (§1)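 Pools of DNA-barcoded human transcription factors, expressed in yeast as GST fusions on glutathione beads and combined with a tag-only sample, were incubated with 200 nmole of a 16-mer random double-stranded DNA library. Incubation took 30 min at room temperature in Tris/NaCl/DTT/glycerol buffer and was followed by washing, 0.1% formaldehyde crosslinking, proximity ligation (BsaI/T4 ligase, 1 h, 37 °C), PCR amplification and sequencing on an Illumina NextSeq500. Binding signal is the ratio of a hexamer's read frequency for a factor to its frequency for the tag-only sample.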
# ELK1 = biological target: T2, ELK1 (Homo sapiens, UniProt P19419 1-428); conditions: protein: recombinant; tags: N-terminal GST; dsDNA, one strand shown
# T2 sequence: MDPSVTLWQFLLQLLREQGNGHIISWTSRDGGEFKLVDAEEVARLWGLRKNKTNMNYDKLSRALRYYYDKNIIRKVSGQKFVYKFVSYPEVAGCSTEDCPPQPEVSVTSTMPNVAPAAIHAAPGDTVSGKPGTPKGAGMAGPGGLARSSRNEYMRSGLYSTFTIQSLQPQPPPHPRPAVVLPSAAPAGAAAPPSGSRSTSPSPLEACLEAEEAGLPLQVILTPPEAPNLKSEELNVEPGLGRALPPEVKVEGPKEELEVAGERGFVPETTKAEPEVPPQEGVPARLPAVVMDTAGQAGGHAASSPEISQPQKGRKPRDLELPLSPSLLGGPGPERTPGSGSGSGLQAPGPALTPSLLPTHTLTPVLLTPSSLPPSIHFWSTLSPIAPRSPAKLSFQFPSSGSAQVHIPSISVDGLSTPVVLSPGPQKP
# Outline: as §1
# GABPA = biological target: T3, GABPA (Homo sapiens, UniProt Q06546 1-454); conditions: protein: recombinant; tags: N-terminal GST; dsDNA, one strand shown
# T3 sequence: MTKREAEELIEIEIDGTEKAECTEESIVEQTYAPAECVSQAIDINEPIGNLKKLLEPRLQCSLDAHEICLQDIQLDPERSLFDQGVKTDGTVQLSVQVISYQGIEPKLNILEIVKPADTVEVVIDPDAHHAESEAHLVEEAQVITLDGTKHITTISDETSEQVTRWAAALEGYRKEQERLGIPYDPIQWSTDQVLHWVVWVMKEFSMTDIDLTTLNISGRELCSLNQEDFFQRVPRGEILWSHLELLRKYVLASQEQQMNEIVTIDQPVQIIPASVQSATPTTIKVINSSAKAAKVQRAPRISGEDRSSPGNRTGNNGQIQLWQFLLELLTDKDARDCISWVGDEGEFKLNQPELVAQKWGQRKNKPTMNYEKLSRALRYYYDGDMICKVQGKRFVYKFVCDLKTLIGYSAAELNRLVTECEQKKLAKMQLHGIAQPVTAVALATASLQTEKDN
# Outline: as §1
# ERG = biological target: T4, ERG (Homo sapiens, UniProt P11308 1-479); conditions: protein: recombinant; tags: N-terminal GST; dsDNA, one strand shown
# T4 sequence: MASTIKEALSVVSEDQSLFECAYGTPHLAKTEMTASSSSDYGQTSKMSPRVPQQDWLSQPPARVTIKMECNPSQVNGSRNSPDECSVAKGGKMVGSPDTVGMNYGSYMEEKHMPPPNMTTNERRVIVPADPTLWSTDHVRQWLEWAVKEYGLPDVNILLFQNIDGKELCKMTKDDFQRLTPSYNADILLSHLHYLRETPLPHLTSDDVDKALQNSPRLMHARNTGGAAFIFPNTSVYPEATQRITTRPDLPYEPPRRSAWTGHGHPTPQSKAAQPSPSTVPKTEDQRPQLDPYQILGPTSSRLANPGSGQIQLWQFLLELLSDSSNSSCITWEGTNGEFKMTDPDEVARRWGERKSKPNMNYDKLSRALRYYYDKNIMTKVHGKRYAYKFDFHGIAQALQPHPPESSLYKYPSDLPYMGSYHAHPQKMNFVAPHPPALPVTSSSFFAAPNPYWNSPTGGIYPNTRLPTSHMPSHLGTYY
# Outline: as §1
# ELF1 = ELF1 (Homo sapiens, UniProt P32519 1-619); conditions: protein: recombinant; tags: N-terminal GST; dsDNA, one strand shown
# Outline: as §1
# EHF = biological target: T5, EHF (Homo sapiens, UniProt Q9NZC4 1-300); conditions: protein: recombinant; tags: N-terminal GST; dsDNA, one strand shown
# T5 sequence: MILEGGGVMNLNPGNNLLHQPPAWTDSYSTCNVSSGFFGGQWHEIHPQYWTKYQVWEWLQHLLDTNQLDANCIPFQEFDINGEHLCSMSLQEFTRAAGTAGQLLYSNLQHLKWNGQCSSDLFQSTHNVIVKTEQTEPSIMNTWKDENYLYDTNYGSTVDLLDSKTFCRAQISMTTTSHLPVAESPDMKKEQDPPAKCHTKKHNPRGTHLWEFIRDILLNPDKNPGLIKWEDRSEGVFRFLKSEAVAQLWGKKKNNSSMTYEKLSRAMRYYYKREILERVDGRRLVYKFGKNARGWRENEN
# Outline: as §1
# SPI1 = SPI1 (Homo sapiens, UniProt P17947 1-270); conditions: protein: recombinant; tags: N-terminal GST; dsDNA, one strand shown
# Outline: as §1
# SPIB = SPIB (Homo sapiens, UniProt Q01892 1-262); conditions: protein: recombinant; tags: N-terminal GST; dsDNA, one strand shown
# Outline: as §1
# ELK3 = biological target: T6, ELK3 (Homo sapiens, UniProt P41970 1-407); conditions: protein: recombinant; tags: N-terminal GST; dsDNA, one strand shown
# T6 sequence: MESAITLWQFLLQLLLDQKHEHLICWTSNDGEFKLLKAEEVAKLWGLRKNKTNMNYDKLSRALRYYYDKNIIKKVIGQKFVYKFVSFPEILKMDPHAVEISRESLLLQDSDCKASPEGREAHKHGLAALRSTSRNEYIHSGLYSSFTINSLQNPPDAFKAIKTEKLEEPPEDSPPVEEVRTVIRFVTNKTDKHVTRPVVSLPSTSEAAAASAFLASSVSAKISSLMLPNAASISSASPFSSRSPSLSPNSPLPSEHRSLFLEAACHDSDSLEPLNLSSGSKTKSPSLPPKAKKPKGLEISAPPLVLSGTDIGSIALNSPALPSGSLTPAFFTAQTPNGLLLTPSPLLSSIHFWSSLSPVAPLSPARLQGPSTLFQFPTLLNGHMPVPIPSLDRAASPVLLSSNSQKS
# Outline: as §1
# FEV = biological target: T7, FEV (Homo sapiens, UniProt Q99581 1-238); conditions: protein: recombinant; tags: N-terminal GST; dsDNA, one strand shown
# T7 sequence: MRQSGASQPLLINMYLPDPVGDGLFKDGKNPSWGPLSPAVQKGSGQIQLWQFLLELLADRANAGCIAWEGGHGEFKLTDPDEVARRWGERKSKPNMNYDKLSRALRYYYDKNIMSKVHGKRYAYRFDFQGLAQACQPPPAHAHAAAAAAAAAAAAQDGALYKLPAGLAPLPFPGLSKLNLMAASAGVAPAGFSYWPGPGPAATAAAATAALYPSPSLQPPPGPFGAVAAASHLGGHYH
# Outline: as §1
# ETV5 = ETV5 (Homo sapiens, UniProt P41161 1-510); conditions: protein: recombinant; tags: N-terminal GST; dsDNA, one strand shown
# Outline: as §1
# HSF1 = HSF1 (Homo sapiens, UniProt Q00613 1-529); conditions: protein: recombinant; tags: N-terminal GST; chain copies: 3; dsDNA, one strand shown
# Outline: as §1
# SPIC = biological target: T8, SPIC (Homo sapiens, UniProt Q8N5J4 1-248); conditions: protein: recombinant; tags: N-terminal GST; dsDNA, one strand shown
# T8 sequence: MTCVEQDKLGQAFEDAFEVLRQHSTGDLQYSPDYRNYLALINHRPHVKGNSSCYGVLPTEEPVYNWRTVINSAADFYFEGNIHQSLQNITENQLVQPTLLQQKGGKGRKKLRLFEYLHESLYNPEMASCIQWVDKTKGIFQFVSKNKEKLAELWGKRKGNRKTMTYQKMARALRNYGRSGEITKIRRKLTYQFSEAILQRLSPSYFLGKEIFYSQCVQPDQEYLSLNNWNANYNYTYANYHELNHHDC
# Outline: as §1
# ELF4 = ELF4 (Homo sapiens, UniProt Q99607 1-663); conditions: protein: recombinant; tags: N-terminal GST; dsDNA, one strand shown
# Outline: as §1
# ELK4 = biological target: T9, ELK4 (Homo sapiens, UniProt P28324-2 1-405); conditions: protein: recombinant; tags: N-terminal GST; dsDNA, one strand shown
# T9 sequence: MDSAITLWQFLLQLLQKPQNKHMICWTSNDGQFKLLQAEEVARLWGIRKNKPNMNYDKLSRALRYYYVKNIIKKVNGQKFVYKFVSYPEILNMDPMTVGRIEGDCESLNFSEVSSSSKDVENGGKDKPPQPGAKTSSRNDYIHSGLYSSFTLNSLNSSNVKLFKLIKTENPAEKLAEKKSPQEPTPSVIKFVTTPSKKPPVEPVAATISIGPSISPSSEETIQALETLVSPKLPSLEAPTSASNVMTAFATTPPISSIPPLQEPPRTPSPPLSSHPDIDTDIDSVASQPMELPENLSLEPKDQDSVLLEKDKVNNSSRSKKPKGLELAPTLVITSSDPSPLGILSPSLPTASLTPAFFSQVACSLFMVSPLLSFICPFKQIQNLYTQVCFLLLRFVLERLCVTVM
# Outline: as §1
# ETV2 = biological target: T10, ETV2 (Homo sapiens, UniProt O00321 1-342); conditions: protein: recombinant; tags: N-terminal GST; dsDNA, one strand shown
# T10 sequence: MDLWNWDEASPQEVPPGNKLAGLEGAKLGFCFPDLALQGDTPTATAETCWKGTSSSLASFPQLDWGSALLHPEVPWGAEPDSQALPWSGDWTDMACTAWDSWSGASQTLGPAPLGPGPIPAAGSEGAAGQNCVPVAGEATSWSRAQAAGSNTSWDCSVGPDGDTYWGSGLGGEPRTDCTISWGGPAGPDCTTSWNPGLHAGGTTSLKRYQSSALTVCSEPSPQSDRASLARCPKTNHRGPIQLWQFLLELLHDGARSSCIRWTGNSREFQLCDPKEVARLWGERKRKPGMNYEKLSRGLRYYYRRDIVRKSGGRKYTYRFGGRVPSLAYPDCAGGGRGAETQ
# Outline: as §1
# ELF3 = biological target: T11, ELF3 (Homo sapiens, UniProt P78545 1-371); conditions: protein: recombinant; tags: N-terminal GST; dsDNA, one strand shown
# T11 sequence: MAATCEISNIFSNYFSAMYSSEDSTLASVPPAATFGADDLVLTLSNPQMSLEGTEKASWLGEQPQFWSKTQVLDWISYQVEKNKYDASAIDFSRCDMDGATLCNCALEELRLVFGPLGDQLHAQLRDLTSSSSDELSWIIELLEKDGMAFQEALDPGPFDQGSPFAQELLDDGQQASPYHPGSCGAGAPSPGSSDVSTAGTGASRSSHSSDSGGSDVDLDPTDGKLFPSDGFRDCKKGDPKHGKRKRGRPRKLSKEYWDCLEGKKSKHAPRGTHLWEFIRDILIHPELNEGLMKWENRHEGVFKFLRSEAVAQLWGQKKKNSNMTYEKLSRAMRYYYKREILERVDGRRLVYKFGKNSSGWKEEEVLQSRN
# Outline: as §1
# CRX = CRX (Homo sapiens, UniProt O43186 1-299); conditions: protein: recombinant; tags: N-terminal GST; dsDNA, one strand shown
# Outline: as §1
# ETV1 = ETV1 (Homo sapiens, UniProt P50549 1-477); conditions: protein: recombinant; tags: N-terminal GST; dsDNA, one strand shown
# Outline: as §1
# Chain of ELF1 (P32519 whole entry): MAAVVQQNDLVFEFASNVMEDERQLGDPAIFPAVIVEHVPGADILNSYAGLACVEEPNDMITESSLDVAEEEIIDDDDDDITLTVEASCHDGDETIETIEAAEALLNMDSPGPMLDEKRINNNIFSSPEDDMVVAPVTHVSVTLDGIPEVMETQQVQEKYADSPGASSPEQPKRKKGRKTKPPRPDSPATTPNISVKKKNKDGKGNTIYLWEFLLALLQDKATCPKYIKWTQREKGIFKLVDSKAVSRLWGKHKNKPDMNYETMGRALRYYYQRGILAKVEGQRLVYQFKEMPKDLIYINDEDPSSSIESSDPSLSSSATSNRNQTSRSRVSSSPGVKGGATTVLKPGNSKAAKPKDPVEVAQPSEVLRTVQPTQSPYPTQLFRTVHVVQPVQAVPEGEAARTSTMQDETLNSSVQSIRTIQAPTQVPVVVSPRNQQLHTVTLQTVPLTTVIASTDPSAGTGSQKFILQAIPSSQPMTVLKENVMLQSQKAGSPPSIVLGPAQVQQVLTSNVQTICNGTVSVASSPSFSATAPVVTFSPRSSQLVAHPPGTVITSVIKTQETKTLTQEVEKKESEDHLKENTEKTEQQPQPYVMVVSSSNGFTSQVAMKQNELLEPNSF
# Chain of SPIB (Q01892 whole entry): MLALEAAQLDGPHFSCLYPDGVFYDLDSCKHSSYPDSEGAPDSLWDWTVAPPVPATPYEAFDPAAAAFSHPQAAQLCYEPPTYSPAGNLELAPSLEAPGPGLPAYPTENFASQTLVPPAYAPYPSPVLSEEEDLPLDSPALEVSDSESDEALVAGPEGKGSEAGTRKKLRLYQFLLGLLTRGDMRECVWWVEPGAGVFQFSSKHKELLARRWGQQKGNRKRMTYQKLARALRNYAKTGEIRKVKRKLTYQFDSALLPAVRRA
# Chain of ETV1 (P50549 whole entry): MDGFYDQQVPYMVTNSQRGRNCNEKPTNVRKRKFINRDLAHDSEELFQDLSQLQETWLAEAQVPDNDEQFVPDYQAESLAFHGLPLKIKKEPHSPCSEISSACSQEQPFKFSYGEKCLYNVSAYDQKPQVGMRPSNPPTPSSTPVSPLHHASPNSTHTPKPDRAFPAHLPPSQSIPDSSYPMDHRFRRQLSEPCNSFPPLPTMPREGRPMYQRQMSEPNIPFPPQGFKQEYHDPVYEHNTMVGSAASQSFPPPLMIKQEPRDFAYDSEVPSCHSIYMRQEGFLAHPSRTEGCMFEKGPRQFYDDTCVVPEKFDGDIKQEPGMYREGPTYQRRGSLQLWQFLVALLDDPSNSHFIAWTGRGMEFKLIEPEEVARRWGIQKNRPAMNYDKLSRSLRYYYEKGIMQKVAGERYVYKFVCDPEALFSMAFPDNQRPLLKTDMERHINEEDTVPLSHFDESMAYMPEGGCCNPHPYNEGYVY
# Chain of HSF1 (Q00613 whole entry): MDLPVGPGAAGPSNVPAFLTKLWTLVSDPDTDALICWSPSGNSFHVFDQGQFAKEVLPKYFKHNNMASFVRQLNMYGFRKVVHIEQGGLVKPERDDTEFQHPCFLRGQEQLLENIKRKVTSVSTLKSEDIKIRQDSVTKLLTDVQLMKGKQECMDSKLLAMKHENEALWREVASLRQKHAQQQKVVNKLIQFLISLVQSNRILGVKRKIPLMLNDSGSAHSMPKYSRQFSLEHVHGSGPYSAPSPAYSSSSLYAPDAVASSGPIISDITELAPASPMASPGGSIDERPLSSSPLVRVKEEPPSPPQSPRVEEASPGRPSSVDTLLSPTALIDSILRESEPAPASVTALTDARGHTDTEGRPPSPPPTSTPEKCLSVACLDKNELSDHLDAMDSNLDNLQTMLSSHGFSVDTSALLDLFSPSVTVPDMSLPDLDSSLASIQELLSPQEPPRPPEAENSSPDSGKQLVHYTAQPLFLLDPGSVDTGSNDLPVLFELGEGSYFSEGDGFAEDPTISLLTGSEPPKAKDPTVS
# Chain of ELF4 (Q99607 whole entry): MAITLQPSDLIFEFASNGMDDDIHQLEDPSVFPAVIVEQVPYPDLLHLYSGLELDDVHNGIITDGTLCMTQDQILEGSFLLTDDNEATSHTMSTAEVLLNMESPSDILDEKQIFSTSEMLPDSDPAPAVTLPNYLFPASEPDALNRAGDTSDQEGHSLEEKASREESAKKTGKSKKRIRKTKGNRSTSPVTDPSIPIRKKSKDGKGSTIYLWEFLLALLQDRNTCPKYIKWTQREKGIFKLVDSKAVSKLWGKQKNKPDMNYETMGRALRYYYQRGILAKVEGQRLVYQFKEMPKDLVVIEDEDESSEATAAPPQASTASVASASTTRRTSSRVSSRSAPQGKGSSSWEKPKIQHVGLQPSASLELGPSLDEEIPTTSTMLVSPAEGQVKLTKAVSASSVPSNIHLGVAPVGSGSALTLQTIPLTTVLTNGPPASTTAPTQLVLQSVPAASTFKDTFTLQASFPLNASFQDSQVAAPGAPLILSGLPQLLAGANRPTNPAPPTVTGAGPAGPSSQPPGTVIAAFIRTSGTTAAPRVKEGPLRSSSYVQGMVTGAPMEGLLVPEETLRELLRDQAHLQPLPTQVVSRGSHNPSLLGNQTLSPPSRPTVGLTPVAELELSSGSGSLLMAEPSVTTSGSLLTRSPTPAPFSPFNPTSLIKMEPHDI
# Chain of CRX (O43186 whole entry): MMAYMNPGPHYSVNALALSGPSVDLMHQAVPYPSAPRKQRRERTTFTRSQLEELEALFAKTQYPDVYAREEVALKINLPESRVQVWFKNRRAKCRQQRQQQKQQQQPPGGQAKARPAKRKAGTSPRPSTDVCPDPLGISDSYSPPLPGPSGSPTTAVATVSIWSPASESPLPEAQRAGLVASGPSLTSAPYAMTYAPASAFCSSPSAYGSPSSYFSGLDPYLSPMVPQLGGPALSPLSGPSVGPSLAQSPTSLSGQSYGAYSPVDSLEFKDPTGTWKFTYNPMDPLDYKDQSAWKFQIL
# Chain of ETV5 (P41161 whole entry): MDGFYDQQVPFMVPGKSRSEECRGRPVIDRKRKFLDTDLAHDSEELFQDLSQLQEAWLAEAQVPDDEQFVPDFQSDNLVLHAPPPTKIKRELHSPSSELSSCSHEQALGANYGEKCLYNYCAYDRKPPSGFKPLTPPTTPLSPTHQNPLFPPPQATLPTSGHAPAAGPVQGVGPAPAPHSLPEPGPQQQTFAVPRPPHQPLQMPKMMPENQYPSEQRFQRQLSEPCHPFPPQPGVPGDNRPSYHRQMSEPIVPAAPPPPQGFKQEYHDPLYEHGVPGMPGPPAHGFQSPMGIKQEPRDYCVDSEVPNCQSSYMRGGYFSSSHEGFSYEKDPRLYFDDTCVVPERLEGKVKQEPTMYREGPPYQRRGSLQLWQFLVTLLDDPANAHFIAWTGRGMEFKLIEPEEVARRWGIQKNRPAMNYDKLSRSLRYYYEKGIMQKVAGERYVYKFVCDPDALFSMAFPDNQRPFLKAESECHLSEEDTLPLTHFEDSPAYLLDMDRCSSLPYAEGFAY
sequence,measurement,setting,value
CTCATG,binding signal,FLI1,"1.29 fold enrichment (6-mer frequency, TF over GST control)"
same,binding signal,ELK1,"1.29 fold enrichment (6-mer frequency, TF over GST control)"
same,binding signal,GABPA,"1.26 fold enrichment (6-mer frequency, TF over GST control)"
same,binding signal,ERG,"1.21 fold enrichment (6-mer frequency, TF over GST control)"
same,binding signal,ELF1,"1.32 fold enrichment (6-mer frequency, TF over GST control)"
same,binding signal,EHF,"1.23 fold enrichment (6-mer frequency, TF over GST control)"
same,binding signal,SPI1,"1.27 fold enrichment (6-mer frequency, TF over GST control)"
same,binding signal,SPIB,"1.11 fold enrichment (6-mer frequency, TF over GST control)"
same,binding signal,ELK3,"1.26 fold enrichment (6-mer frequency, TF over GST control)"
same,binding signal,FEV,"1.27 fold enrichment (6-mer frequency, TF over GST control)"
same,binding signal,ETV5,"1.28 fold enrichment (6-mer frequency, TF over GST control)"
same,binding signal,HSF1,"1.04 fold enrichment (6-mer frequency, TF over GST control)"
same,binding signal,SPIC,"1.35 fold enrichment (6-mer frequency, TF over GST control)"
same,binding signal,ELF4,"1.19 fold enrichment (6-mer frequency, TF over GST control)"
same,binding signal,ELK4,"1.28 fold enrichment (6-mer frequency, TF over GST control)"
same,binding signal,ETV2,"1.24 fold enrichment (6-mer frequency, TF over GST control)"
same,binding signal,ELF3,"1.2 fold enrichment (6-mer frequency, TF over GST control)"
same,binding signal,CRX,"1.05 fold enrichment (6-mer frequency, TF over GST control)"
same,binding signal,ETV1,"1.29 fold enrichment (6-mer frequency, TF over GST control)"
